Screening data: PubChem BioAssay, National Center for Advancing Translational Sciences (NCATS)
Pf Dd2 inh: blocks in vitro growth of P. falciparum Dd2 | Potency, µM (titrated, usually from 28.9 µM), most hits filed as inhibitors | P. falciparum Dd2 growth, SYBR Green, 72 h | 4.3% of 120,000 active | AID 1347417; active = well fitted inhibition curve with a large enough effect; note: nearly all actives have a fitted effect of over 65% in size
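Infected erythrocytes (Dd2, 0.3% parasitemia, 2.5% hematocrit final) are added to compound in RPMI-1640/Albumax II medium, grown 72 h at 37C in low oxygen, then lysed with saponin/Triton-X containing SYBR Green and read by fluorescence.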
Numbers stand for hits; n = inactive. The sample as a whole holds a higher share of hits than the screen did.

SMILES	Pf Dd2 inh
O=c1c2c(n(Cc3cccnc3)n1-c1ccccc1)CN(CC1CC1)CC2	n
CC(=O)N[C@@H]1CN(Cc2cccc(C#N)c2)C[C@H]1CO	n
CCn1ncc(N2CCCC(CC(=O)O)C2)cc1=O (stereo not given)	n
COc1cc2c(cc1OC1CCCC1)NC(=O)C21CCN(c2ccnc(C)n2)CC1	12.6µM
CN(c1ccccc1)c1cc(=O)c2ccnc(NCCc3ccccn3)c2o1	n
O=C1CCCCC(C(=O)N2CC=C(c3ccccc3)CC2)N1 (stereo not given)	n
Cc1ccccc1-n1cc(CN(C)Cc2nc(-c3ccc(C(F)(F)F)cc3)no2)cn1	n
CC(C)Cn1nc2n(c1=O)CCN(S(=O)(=O)Cc1ccccc1)CC2	n
CCN1CCCC(c2nc3ccc(C)cc3c(=O)[nH]2)C1 (stereo not given)	n
COc1cc2c(cc1Oc1ccccc1)NC(=O)C21CCN(C(=O)Cc2ccccc2)CC1	n
Cn1cc(C(=O)N2CCCCCCNC(=O)[C@@H]3C[C@@H](c4nc(Cc5ccccc5)no4)C[C@@H]32)cn1	n
CCOc1ccc(C(=O)N2CC(=O)Nc3ccc(F)cc3C2c2ccc(F)cc2)cc1 (stereo not given)	n
Cc1ccsc1C(=O)N1CCC2(CC1)NC(=O)N(c1cccc(Cl)c1)N2	n
CCOc1ccc(C(=O)Nc2ccc3c(c2)CCCN3S(=O)(=O)c2ccc(C)cc2)cc1	n
COC(=O)[C@H](Cc1ccc(OC)cc1)NC(=O)[C@H]1CN(C(=O)c2ccc(N(C)C)cc2)CCN1C(=O)C1CCCCC1	0.4µM
Cc1nc(-c2ccc(F)cc2)cc([C@H]2CN3CC[C@H]2C[C@@H]3CNC(=O)c2ccco2)n1	n
O=C(CSc1nnc(-c2ccc(Cl)cc2)c(-c2ccc(Cl)cc2)n1)NC1CCCC1	n
O=S(=O)(Cc1ccccc1F)N1CCC(C2CCNC2)CC1 (stereo not given)	n
COC(=O)CNC(=O)C1CCc2nnc(-c3ccc(Cl)nc3)n21 (stereo not given)	n
O=C(Nc1cccc(Cl)c1)N1CC2CCCN2c2ccccc21 (stereo not given)	8.9µM
CSCC(=O)N1C[C@@H]2C[C@H](C1)c1c(-c3ccc(SC)cc3)ccc(=O)n1C2	n
Cc1ccc2nc(C3CCN(Cc4cccc(-c5ccsc5)c4)CC3)[nH]c(=O)c2c1	n
CC(=O)N1CCC(NC[C@H]2C[C@@H]3CCN2C[C@@H]3c2cc(C3CCCC3)nc(C)n2)CC1	n
CCCCN(CC)C(=O)C1CCC(CNS(=O)(=O)c2cccc3nsnc23)CC1 (stereo not given)	2.8µM
CN(Cc1ccc(-c2ccccc2)cc1)Cc1cccc(F)c1	n
SMILES	Pf Dd2 inh
COc1ccc(NC(=O)N2CCC(Oc3ncccc3C(=O)N(C)C)C2)c(OC)c1 (stereo not given)	n
COc1ccc(C(=O)NC2CCN(c3cnn(C)c(=O)c3)CC2)c(OC)c1	n
O=C(CCC1CCCC1)N1C[C@@H](CO)[C@H](c2ccncc2)C1	n
Cc1ccc2c(C(=O)N3CCN(C(C)C)CC3)cc(NC(=O)C(C)C)cc2n1	n
COc1cc2c(cc1Oc1ccccc1)NC(=O)C21CCN(c2ncc(F)cn2)CC1	4.47µM
COc1ccccc1C(=O)NCCC1CCN(C(=O)Nc2ccccc2F)CC1	n
COc1ccc(-c2cc(N3CCC(NC(=O)c4cc(F)ccc4Cl)CC3)n[nH]2)cc1	n
COc1ccccc1CCNC(=O)C1CCN(c2nnc(-n3cccc3CNc3ccc(C)cc3)s2)CC1	n
O=C(Nc1ccc(C(F)(F)F)cc1)C1CCC(CNS(=O)(=O)c2cccc3nsnc23)CC1 (stereo not given)	2.8µM
CN(c1ncnc2c1c(-c1ccccc1)cn2-c1ccc(F)cc1)C1CCCCC1	n
O=C1NC(=NC2CCCCC2)C2(CCN([S+](=O)([O-])c3ccccc3)C2)N1c1cc(F)cc(F)c1 (stereo not given)	n
COc1ccc(O[C@H]2COCCN(C(=O)c3cc(C)oc3C(F)(F)F)C2)cc1	n
COc1ccc(S(=O)(=O)NC[C@H]2C[C@@H]3CCN2C[C@@H]3CN2CCc3ccccc32)cc1	11µM
CCc1cc(=O)n(CC(=O)Nc2cc(OC)c(OC)c(OC)c2)c(-c2ccccc2)n1	11µM
CCCCN(CC)CCNC(=O)C1CCCN(S(=O)(=O)c2cccc3nsnc23)C1 (stereo not given)	n
O=C1CC(c2ccccc2)N(C(=O)C2CC2)CCCN(C(=O)C2CCCCC2)CCN1 (stereo not given)	n
COc1ccc(CCc2nc3nccc(-c4ccccc4)n3n2)cc1OC	n
O=C1NC2(CN(C(=O)Cc3ccccc3)C2)Oc2ccccc21	n
CCCCC(=O)N1CC(=O)Nc2ccc(F)cc2C1c1ccc(F)cc1 (stereo not given)	7.9µM
Fc1cccc(CN2CCC(Cc3nc(-c4ccncc4)n[nH]3)C2)c1 (stereo not given)	n
Cc1nc2c(C(=O)NCCc3ccc(Cl)cc3)cnn2c(C)c1Cc1ccc(F)cc1	n
O=C(c1ccccc1)N1CCC2(C1)C(=O)N(Cc1ccccc1)c1ccccc12 (stereo not given)	n
Cc1ccc(NC(=O)C2CCN(S(=O)(=O)c3cccc4nsnc34)CC2)cc1	n
O=C(NCCc1noc(C2CC2)n1)NC1CCCC1	n
CC1=C[C@@H](CC#N)[C@H](C(C)C)C[C@H]1CC(=O)NCc1ccc(F)cc1	n
SMILES	Pf Dd2 inh
Cc1ccccc1NC(=O)N1CCC(CCNC(=O)C2(c3ccccc3)CC2)CC1	n
COc1ccc(-c2onc(C)c2C(=O)NCc2cccc(Cl)c2)cc1	n
COCCN1C[C@H]2CN(Cc3ccc(C(=O)O)cc3)CCN2C1=O	n
Cc1nn(-c2ccc(F)cc2)c(C)c1[C@@H]1C=C[C@@H](NC(=O)c2ccco2)C1	6.3µM
COc1ccc(S(=O)(=O)NC[C@H]2C[C@@H]3CCN2C[C@@H]3CN(C)Cc2ccccc2)cc1	2µM
O=C(O)Cn1ccc2cc(OCCc3cccc(-c4ccc(F)cc4F)c3)cnc21	n
Cc1ccc(O)c(C(CC(=O)NCC2(c3ccccc3)CCCC2)c2ccccc2)c1 (stereo not given)	10µM
Cn1cc(-c2cc3c(ccn3Cc3ccncc3)c(N3CCOCC3)n2)cn1	n
O=C(NC1CCN(c2cc(-c3ccccc3)[nH]n2)CC1)c1ccsc1	n
CN(C)c1cccc(C(=O)Nc2cccc(-c3nnc4n3CCCC4)c2)c1	4.5µM
O=c1c2c3c(nn2ccn1Cc1cc(=O)n2ccccc2n1)CCCC3	n
Cc1ccc(C(=O)N2CCC(Cc3nc(-c4ccc(F)cc4)no3)CC2)cn1	n
Cc1nn(-c2ccc(C(C)(C)C)cc2)c(C)c1[C@@H]1C=C[C@@H](NC(=O)CC2(CC(=O)O)CCCC2)C1	n
Cc1cccc(OCC(=O)c2ccc3c(c2)N(CC(=O)N(C)Cc2ccccc2)C(=O)CO3)c1	n
COc1ccc(Cl)cc1NC(=O)c1c(OC)cc(=O)n2c1CCCC2	n
Cc1ccc(C)c(N2CCN(CCCNC(=O)c3cnn(-c4cccc(Cl)c4)c3C3CCN(C(=O)OC(C)(C)C)CC3)CC2)c1	1.41µM
COc1ccc(-c2cc(N3CCC(NC(=O)c4ccc(F)cc4Cl)CC3)n[nH]2)cc1	n
O=C(CCc1nnn2c1CN(C(=O)c1ccccc1)CC2)NC1CC1	n
Cc1ccc(Cn2c(=O)n(Cc3ccco3)c(=O)c3sc4ccccc4c32)cc1	n
O=C(N[C@@H]1CN(Cc2ccc(F)cc2Cl)C[C@H]1CO)C1CC1	n
